Source: PubChem
Sampled rows, rich in hits. Any-hit rate of the full collection: about 2.1%.
Rpn11 block = inhibitors of human proteasome Rpn11; O00487; human 26S proteasome, Ub4-pepOG fluorescence polarization; 20S core pre-blocked with epoxomicin; inhibition, % at 20 µM; hit rate 0.59% among 360,000; AID 588493;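 active = inhibition at 20 µM, scaled to each plate's controls, above about 33%, limit read from the data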
TPT1 inhibitor = C. albicans TPT1 enzyme inhibition; recombinant caTPT1, FP RNA substrate dephosphorylation; hit rate 0.81% among 300,000; AID 1962; inhibition, % at 5 µM;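 active = inhibition above the mean of all tested compounds plus 3 SD, set per screening campaign, cut at about 24% in these data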;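 note: plate controls were DMSO alone for no effect and ferristatin control at 100 nM for full effect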
HNF4A DNA FP = change in binding of human HNF4 alpha to DNA; P41235; HNF4a-FITC DNA binding, fluorescence polarization, 1 h; activity change, % at 10 µM; hit rate 0.3% among 360,000; in the data active = activity change above about 30%, passing the limit was not always enough
Myeloid diff 2 = compounds promoting myeloid differentiation; ER-HoxA9 myeloid progenitors, lysozyme-GFP differentiation, flow cytometry; calls only at 10 µM; hit rate 1% among 360,000; AID 624256;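 active = normalized GFP-positive differentiation at or above the plate's own cutoff, the solvent-only control mean plus 3 SD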;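 note: cells exposed to compound for four days before flow analysis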
Rpn11 inh conf = confirmation of human proteasome Rpn11 inhibitors | shares compounds with Rpn11 block | purified human 26S proteasome, Ub4-pepOG fluorescence polarization; proteasome pretreated with epoxomicin | inhibition, % at 20 µM | hit rate 29% among 1,900 | AID 602318
MMP-2 counter = blocks human MMP-2, flagging nonselective RPN11 hits; AID 602330; hit rate 4% among 1,900; shares compounds with Rpn11 block; recombinant MMP-2, FRET peptide cleavage fluorescence; inhibition, % at 20 µM;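 note: human MMP-2 activated beforehand with APMA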
Target sequence (P08253 whole entry, looked up): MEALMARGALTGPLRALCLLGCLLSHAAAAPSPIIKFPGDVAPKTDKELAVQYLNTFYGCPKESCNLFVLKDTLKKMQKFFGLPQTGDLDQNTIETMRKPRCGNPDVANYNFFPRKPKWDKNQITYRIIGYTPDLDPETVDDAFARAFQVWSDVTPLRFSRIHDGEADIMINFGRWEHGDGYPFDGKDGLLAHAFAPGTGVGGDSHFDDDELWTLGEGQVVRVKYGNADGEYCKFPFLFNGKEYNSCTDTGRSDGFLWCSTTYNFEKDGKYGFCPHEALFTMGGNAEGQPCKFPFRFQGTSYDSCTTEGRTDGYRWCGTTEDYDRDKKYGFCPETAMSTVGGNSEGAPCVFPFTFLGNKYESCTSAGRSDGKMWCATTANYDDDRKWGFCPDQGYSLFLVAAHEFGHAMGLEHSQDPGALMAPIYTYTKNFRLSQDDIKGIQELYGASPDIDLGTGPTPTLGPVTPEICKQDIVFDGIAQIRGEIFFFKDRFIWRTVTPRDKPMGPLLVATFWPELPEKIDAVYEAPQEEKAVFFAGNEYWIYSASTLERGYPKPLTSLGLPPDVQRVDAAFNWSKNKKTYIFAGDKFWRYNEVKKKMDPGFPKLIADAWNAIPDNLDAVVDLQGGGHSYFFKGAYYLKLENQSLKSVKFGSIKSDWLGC
Thrombin FP = thrombin (bovine) inhibition counter-screen; shares compounds with Rpn11 block; bovine thrombin cleavage of Ub4-pepOG, fluorescence polarization; inhibition, % at 20 µM; hit rate 13% among 1,900;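 active = mean inhibition at least 40% at 20 µM, or signal 3 deviations below plate average, so some actives read negative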;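 note: plate controls were thrombin with DMSO for no effect and buffer wells lacking thrombin for full effect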
Active calls of the source: *. Cut-off read from the data, not from the text of the source, unless noted: active = inhibition above about 40%; inactive = the rest.

N#C/C(=C\c1ccc(-c2cccc([N+](=O)[O-])c2)o1)C(=O)Nc1nc(-c2cccs2)cs1 was read as Rpn11 block 59*, TPT1 inhibitor 3, HNF4A DNA FP -3, Myeloid diff 2 inactive, Rpn11 inh conf -9, MMP-2 counter 5 and Thrombin FP -20.
Screening CCOc1cc(/C=C2\N=C(C)OC2=O)cc(Br)c1OCCc1ccccc1 returned Rpn11 block -5, TPT1 inhibitor 0, HNF4A DNA FP -3 and Myeloid diff 2 inactive.
Screening C=CCSc1nnc(NC(=O)c2cn(CC)c3nc(C)ccc3c2=O)s1 returned Rpn11 block 48*, TPT1 inhibitor 12, HNF4A DNA FP 17, Rpn11 inh conf 10, MMP-2 counter -64 and Thrombin FP 12.
`Cc1cccc(NC(=O)C(C)SCc2nc3sc4c(c3c(=O)[nH]2)CCCC4)n1` (stereo not given) gave Rpn11 block 48*, TPT1 inhibitor 18, HNF4A DNA FP 17, Myeloid diff 2 active, Rpn11 inh conf 35, MMP-2 counter -19 and Thrombin FP 24.
For COc1cccc(-c2nn(C)c3sc(C(=O)NCCCN(C)Cc4ccccc4)cc23)c1 the results were Rpn11 block 88*, TPT1 inhibitor -5, HNF4A DNA FP 1, Myeloid diff 2 inactive, Rpn11 inh conf -17, MMP-2 counter -10 and Thrombin FP -17.
For O=C(c1ccc2nc[nH]c2c1)N1CCN(c2cccc(C(F)(F)F)c2)CC1 the results were Rpn11 block 4, HNF4A DNA FP -3 and Myeloid diff 2 inactive.
`CC1CCC2(CC1)NC(=O)N(CC(=O)Nc1sc3c(c1C(N)=O)CCC3)C2=O` (stereo not given) gave Rpn11 block 65*, TPT1 inhibitor 21, HNF4A DNA FP -15, Myeloid diff 2 inactive, Rpn11 inh conf 9, MMP-2 counter 26 and Thrombin FP 3.
Screening Cc1cc([N+](=O)[O-])nn1CC(=O)N/N=C/c1ccc(O)cc1O returned Rpn11 block 2, TPT1 inhibitor -5, HNF4A DNA FP 9 and Myeloid diff 2 inactive.
`COc1cc(CN2c3ccccc3C(=O)CS2(=O)=O)cc(OC)c1` gave Rpn11 block 58*, HNF4A DNA FP 2, Myeloid diff 2 inactive, Rpn11 inh conf 82*, MMP-2 counter -46 and Thrombin FP -18.
`CCN1/C(=C\c2ccc3cc(C)ccc3[n+]2CC)Sc2cc(C)c(C)cc21` gave Rpn11 block 92*, HNF4A DNA FP 107*, Myeloid diff 2 inconclusive, Rpn11 inh conf 89*, MMP-2 counter -140 and Thrombin FP 145*.
Screening COc1ccccc1C(=O)N/C(N)=N/c1nc2ccccc2o1 returned Rpn11 block 59*, TPT1 inhibitor 14, HNF4A DNA FP 18, Myeloid diff 2 inactive, Rpn11 inh conf 51*, MMP-2 counter -38 and Thrombin FP 8.
COc1ccc(C2CC(c3cccc([N+](=O)[O-])c3)=NN2/C(C)=C/C(C)=O)cc1 (stereo not given) was read as Rpn11 block 90*, HNF4A DNA FP 87*, Myeloid diff 2 inactive, Rpn11 inh conf 142*, MMP-2 counter -4 and Thrombin FP 151*.
For O=c1cc(-c2ccc(Cl)cc2)[nH][nH]1 the results were Rpn11 block 110*, TPT1 inhibitor -2, HNF4A DNA FP 1, Myeloid diff 2 inactive, Rpn11 inh conf -7, MMP-2 counter -28 and Thrombin FP -13.
`CC1(c2nnc(-c3ccc(Cl)cc3)o2)CC(c2ccc(Cl)cc2)=NO1` (stereo not given) gave Rpn11 block 2, TPT1 inhibitor 3, HNF4A DNA FP -2 and Myeloid diff 2 inactive.
For Cc1ccc(NC(=S)N(CCCN2CCCC2)Cc2cccn2Cc2ccc(Cl)cc2)cc1C the results were Rpn11 block 3, TPT1 inhibitor 3, HNF4A DNA FP 9 and Myeloid diff 2 inactive.
Screening CC(=O)NN1C(=O)/C(=C\c2ccc(Br)o2)SC1=S returned Rpn11 block 50*, TPT1 inhibitor 5, HNF4A DNA FP 95, Myeloid diff 2 inactive, Rpn11 inh conf 12, MMP-2 counter -20 and Thrombin FP 18.
For CCCCN=C1NN=C(c2cc3ccccc3o2)CS1 the results were Rpn11 block 46*, TPT1 inhibitor 19, HNF4A DNA FP 17, Myeloid diff 2 inactive, Rpn11 inh conf 7, MMP-2 counter 36 and Thrombin FP -13.
`COc1ccc(C2c3c(oc4ccc(Cl)cc4c3=O)C(=O)N2CCN2CCOCC2)cc1` (stereo not given) gave Rpn11 block 2, TPT1 inhibitor 2, HNF4A DNA FP 0 and Myeloid diff 2 inactive.
`CCOC(=O)CCC(=O)N1CCOCCN(C(=O)CCC(=O)OCC)CCOCC1` gave Rpn11 block 47*, TPT1 inhibitor 3, HNF4A DNA FP 5, Myeloid diff 2 inactive, Rpn11 inh conf -3, MMP-2 counter 11 and Thrombin FP 30.
Screening COc1ccccc1NC(=O)CCc1nc2sc3c(c2c(=O)[nH]1)CCCC3 returned Rpn11 block 44*, TPT1 inhibitor 21, HNF4A DNA FP 14, Myeloid diff 2 inactive, Rpn11 inh conf 67*, MMP-2 counter -27 and Thrombin FP 27.
For O=C(Nc1ccc(S(=O)(=O)N2CCOCC2)cc1)c1ccc([N+](=O)[O-])o1 the results were Rpn11 block -5, TPT1 inhibitor -1, HNF4A DNA FP -3 and Myeloid diff 2 inconclusive.
`CCc1nc2c(OCCc3cccc(OC)c3)cccn2c1N(C)C(=O)c1cccs1` gave Rpn11 block -1, HNF4A DNA FP 5 and Myeloid diff 2 inactive.
CCCC(=O)NC(c1cccs1)c1cc([N+](=O)[O-])c2cccnc2c1O (stereo not given) was read as Rpn11 block 47*, TPT1 inhibitor -1, HNF4A DNA FP 5, Myeloid diff 2 inactive, Rpn11 inh conf 66*, MMP-2 counter 36 and Thrombin FP -7.
For N/C(=N\OC(=O)CSc1ccccc1)c1ccc([N+](=O)[O-])cc1 the results were Rpn11 block -2, TPT1 inhibitor -2, HNF4A DNA FP 6 and Myeloid diff 2 inactive.
CCCc1nn(-c2cc(Cl)ccc2OC)c2c1C(=O)CCC2 was read as Rpn11 block 7, TPT1 inhibitor -2, HNF4A DNA FP 0 and Myeloid diff 2 inactive.
For CCOC(=O)c1sc(NN=C(C(=O)OC)C(=O)OC)c(C(=O)OCC)c1C the results were Rpn11 block 43*, TPT1 inhibitor 7, HNF4A DNA FP 25, Myeloid diff 2 inactive, Rpn11 inh conf 11, MMP-2 counter 34 and Thrombin FP 4.
For Cc1ccc(NC(=O)CS(=O)CC(=O)Nc2cnc3ccccc3c2)cc1Cl (stereo not given) the results were Rpn11 block 49*, TPT1 inhibitor -1, HNF4A DNA FP 3, Myeloid diff 2 inconclusive, Rpn11 inh conf 10, MMP-2 counter -28 and Thrombin FP 21.
